Records with an inconclusive call do not appear. Activity calls are given as the source filed them. The calls were made as follows: active = hit-call score of the fitted dose curve at least 0.9, where 1 is the maximum; inconclusive = response in the unintended direction; inactive = score below 0.9.
How the values were obtained:
[1] = target: human Neurokinin, NK2 Receptor, TACR2 (gene 6865) (UniProt P21452); test: NVS_GPCR_hNK2: NovaScreen (NVS) G Protein-Coupled Receptor Assay for human Neurokinin, NK2 Receptor (AID 2283278);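 also: actives reduce bound radioligand signal relative to DMSO baseline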
Method in brief: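 CHO-derived membrane protein, radioligand displacement, filter scintillation read at 4 h post-dose. Single-point 25 uM in duplicate, then concentration series for actives; DMSO as negative control.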

[2] = target: D(1A) dopamine receptor (Homo sapiens) (UniProt P21728); test: NVS_GPCR_hDRD1: NovaScreen (NVS) G Protein-Coupled Receptor Assay for human Dopamine Receptor D1 (DRD1) (AID 2283269)
Method in brief: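 Cell-free radioligand binding to human DRD1 from HEK293 membranes, read 1 h after dosing by filter-based scintillation counting. Loss of signal versus DMSO baseline marks displacement. Primary screen at 25 uM single concentration in duplicate; actives followed up in concentration series.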

[3] = target: human Adrenergic, Beta 3 Receptor (Adrb3), ADRB3 (gene 155) (UniProt P13945); test: NVS_GPCR_hAdrb3: NovaScreen (NVS) G Protein-Coupled Receptor Assay for human Adrenergic, Beta 3 Receptor (Adrb3) (AID 2283262)
Method in brief: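 A cell-free filter binding assay read by scintillation counting, with displacement of a specific radioligand measured after 1 hour. The receptor source was SK-N-MC extracts (cells pretreated with isoproterenol and 8-bromo-cAMP). Compounds were first tested at 25 uM in duplicate and then in concentration series.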

[4] = target: human Adrenergic, Alpha 2c Receptor (Adra2C), ADRA2C (gene 152) (UniProt P18825); test: NVS_GPCR_hAdra2C: NovaScreen (NVS) G Protein-Coupled Receptor Assay for human Adrenergic, Alpha 2c Receptor (Adra2C) (AID 2283259)
Method in brief: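 Screened first in duplicate at 25 uM, with actives then run as concentration series. Membranes from Sf9 cells were exposed for 1 h, and displacement of radioligand was counted after filtration, using DMSO as baseline.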

[5] = target: human Dopamine Receptor D4.4 (DRD4.4), DRD4 (gene 1815) (UniProt P21917); test: NVS_GPCR_hDRD4.4: NovaScreen (NVS) G Protein-Coupled Receptor Assay for human Dopamine Receptor D4.4 (DRD4.4) (AID 2283264)
Method in brief: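 Filter-binding assay with a tritiated or iodinated ligand, cell-free receptor prepared from CHO, 1 hour. Loss of bound radioactivity versus DMSO; single 25 uM duplicate screen, then concentration-response for actives.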

[6] = target: human Dopamine Receptor D2 (DRD2), DRD2 (gene 1813) (UniProt P14416); test: NVS_GPCR_hDRD2s: NovaScreen (NVS) G Protein-Coupled Receptor Assay for human Dopamine Receptor D2 (DRD2) (AID 2283266)
Method in brief: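 Test compound (25 uM, duplicate in the primary screen; concentration series at follow-up) competed with radioligand for human DRD2 in CHO-derived membrane protein. Filter-based scintillation counting was done 1.5 hours after dosing, with loss of signal analysed against DMSO.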

[7] = target: human Histamine 1 Receptor (H1), HRH1 (gene 3269) (UniProt P35367); test: NVS_GPCR_hH1: NovaScreen (NVS) G Protein-Coupled Receptor Assay for human Histamine 1 Receptor (H1) (AID 2283268)
Method in brief: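 Filter-based scintillation detection of radioligand binding to human H1, 1 h incubation; chemicals screened in duplicate at 25 uM, then concentration-response; signal loss relative to DMSO taken as activity.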

[8] = target: Muscarinic acetylcholine receptor M3 (Homo sapiens) (UniProt P20309); test: NVS_GPCR_hM3: NovaScreen (NVS) G Protein-Coupled Receptor Assay for human Muscarinic, M3 Receptor (AID 2283272)
Protocol: NVS_GPCR_hM3 is a biochemical, single-readout assay that uses extracted gene-proteins from CHO in a cell-free assay. Measurements were taken 1 hour after chemical dosing in a 96-well plate.NVS_GPCR_hM3 is one of one assay component(s) measured or calculated from the NVS_GPCR_hM3 assay. It is designed to make measurements of radioligand binding, a form of binding reporter, as detected with scintillation counting signals by Filter-based radiodetection technology.Data from the assay component NVS_GPCR_hM3 was analyzed into 1 assay endpoint. This assay endpoint, NVS_GPCR_hM3, was analyzed in the positive analysis fitting direction relative to DMSO as the negative control and baseline of activity. […] Furthermore, this assay endpoint can be referred to as a primary readout, because the performed assay has only produced 1 assay endpoint. […]
Binding assays used specific radioligands (tritiated, iodinated) with non-radioactive competitive displacement ligands in agonist or antagonist protocols (as indicated) and various reference compounds and inhibitors to titrate specific binding to receptors and transporters. Most enzyme assays (CYPs, kinases, phosphatases, proteases, HDACs) used recombinant protein and specific substrates (fluorescence mostly, some colorimetric and radioactive) and inhibitors, followed by a biochemical separation of substrate and product. […]

[9] = target: Muscarinic acetylcholine receptor M5 (Homo sapiens) (UniProt P08912); test: NVS_GPCR_hM5: NovaScreen (NVS) G Protein-Coupled Receptor Assay for human Muscarinic, M5 Receptor (AID 2283275)
Method in brief: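 Chemicals passing a primary duplicate screen at 25 uM were run as singleton concentration series, maximum 50 uM. Displacement of a specific radioligand from CHO-extracted receptor was read by filter scintillation after 1 h, relative to DMSO.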

[10] = target: Muscarinic acetylcholine receptor M2 (Homo sapiens) (UniProt P08172); test: NVS_GPCR_hM2: NovaScreen (NVS) G Protein-Coupled Receptor Assay for human Muscarinic, M2 Receptor (AID 2283273)
Method in brief: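 CHO-expressed human M2 receptor preparation, competitive displacement of a radioligand read by filter-based scintillation counting after 1 h. Single 25 uM duplicate screen, then concentration-response follow-up of actives; DMSO baseline.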

Sequence of human Neurokinin, NK2 Receptor, TACR2 (gene 6865) (P21452 whole entry, looked up): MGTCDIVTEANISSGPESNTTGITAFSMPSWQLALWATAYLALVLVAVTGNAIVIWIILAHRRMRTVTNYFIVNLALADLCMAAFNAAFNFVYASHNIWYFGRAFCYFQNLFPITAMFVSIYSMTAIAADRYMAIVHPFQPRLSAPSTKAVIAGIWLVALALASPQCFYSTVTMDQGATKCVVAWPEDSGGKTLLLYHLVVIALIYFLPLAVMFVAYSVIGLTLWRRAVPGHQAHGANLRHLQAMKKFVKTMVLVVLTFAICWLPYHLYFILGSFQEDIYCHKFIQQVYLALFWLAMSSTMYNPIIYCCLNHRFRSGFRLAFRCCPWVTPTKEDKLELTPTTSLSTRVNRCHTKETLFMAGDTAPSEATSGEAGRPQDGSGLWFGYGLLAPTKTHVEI
Sequence of D(1A) dopamine receptor (Homo sapiens) (P21728 whole entry, looked up): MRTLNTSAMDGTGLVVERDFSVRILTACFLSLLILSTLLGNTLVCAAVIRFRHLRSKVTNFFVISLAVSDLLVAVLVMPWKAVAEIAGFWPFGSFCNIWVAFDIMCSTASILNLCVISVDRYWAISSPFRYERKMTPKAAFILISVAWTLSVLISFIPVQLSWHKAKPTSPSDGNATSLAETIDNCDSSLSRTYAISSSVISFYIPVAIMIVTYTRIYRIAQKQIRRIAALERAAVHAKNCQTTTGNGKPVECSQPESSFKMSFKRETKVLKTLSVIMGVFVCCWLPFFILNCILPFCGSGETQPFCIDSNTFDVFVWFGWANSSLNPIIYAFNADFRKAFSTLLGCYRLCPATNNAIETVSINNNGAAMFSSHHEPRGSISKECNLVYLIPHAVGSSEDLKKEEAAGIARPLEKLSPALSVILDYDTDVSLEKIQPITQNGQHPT
Sequence of Muscarinic acetylcholine receptor M2 (Homo sapiens) (P08172 whole entry, looked up): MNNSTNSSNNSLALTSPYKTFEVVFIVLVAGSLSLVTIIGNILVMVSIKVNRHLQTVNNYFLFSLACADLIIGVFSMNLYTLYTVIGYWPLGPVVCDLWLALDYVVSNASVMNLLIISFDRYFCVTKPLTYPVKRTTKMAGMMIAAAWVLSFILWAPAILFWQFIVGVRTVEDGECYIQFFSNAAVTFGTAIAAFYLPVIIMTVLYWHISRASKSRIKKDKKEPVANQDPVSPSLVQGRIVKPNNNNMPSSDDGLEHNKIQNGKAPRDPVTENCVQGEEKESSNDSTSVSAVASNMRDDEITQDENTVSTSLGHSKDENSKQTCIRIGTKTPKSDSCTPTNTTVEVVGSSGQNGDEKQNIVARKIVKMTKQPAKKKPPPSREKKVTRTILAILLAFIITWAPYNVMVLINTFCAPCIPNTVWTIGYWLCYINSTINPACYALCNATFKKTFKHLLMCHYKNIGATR
Sequence of human Adrenergic, Beta 3 Receptor (Adrb3), ADRB3 (gene 155) (P13945 whole entry, looked up): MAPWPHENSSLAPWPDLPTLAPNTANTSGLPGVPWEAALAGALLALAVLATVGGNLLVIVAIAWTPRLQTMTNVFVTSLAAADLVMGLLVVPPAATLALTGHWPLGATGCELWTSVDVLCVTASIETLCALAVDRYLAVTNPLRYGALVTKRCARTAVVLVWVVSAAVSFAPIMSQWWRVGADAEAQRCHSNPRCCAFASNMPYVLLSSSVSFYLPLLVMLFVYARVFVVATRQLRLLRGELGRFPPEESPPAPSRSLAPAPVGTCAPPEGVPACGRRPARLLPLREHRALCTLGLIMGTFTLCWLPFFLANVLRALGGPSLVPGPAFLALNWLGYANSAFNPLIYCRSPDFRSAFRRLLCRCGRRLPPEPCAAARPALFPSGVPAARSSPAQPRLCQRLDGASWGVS
Sequence of human Dopamine Receptor D4.4 (DRD4.4), DRD4 (gene 1815) (P21917 whole entry, looked up): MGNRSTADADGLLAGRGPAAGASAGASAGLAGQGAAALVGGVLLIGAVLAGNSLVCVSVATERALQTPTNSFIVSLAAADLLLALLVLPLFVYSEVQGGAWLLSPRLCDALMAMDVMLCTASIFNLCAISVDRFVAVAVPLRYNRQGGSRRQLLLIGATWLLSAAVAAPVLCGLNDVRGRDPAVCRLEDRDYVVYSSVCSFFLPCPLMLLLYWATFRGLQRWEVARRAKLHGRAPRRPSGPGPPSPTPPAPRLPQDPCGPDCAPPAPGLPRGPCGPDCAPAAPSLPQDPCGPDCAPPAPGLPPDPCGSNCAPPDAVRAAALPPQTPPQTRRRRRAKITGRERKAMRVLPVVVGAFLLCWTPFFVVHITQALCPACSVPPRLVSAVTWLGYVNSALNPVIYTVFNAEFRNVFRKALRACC
Sequence of human Dopamine Receptor D2 (DRD2), DRD2 (gene 1813) (P14416 whole entry, looked up): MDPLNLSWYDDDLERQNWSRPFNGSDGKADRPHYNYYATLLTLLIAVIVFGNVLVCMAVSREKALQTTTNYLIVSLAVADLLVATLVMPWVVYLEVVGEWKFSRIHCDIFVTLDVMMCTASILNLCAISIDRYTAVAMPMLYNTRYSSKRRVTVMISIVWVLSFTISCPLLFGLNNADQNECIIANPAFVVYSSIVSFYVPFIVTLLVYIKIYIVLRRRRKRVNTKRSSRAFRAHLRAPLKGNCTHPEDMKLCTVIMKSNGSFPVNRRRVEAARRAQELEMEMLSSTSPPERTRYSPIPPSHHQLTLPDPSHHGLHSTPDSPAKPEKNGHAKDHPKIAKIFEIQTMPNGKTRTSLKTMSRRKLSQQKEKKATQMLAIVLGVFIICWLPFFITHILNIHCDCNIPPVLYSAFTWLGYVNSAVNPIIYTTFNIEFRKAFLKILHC
Sequence of Muscarinic acetylcholine receptor M3 (Homo sapiens) (P20309 whole entry, looked up): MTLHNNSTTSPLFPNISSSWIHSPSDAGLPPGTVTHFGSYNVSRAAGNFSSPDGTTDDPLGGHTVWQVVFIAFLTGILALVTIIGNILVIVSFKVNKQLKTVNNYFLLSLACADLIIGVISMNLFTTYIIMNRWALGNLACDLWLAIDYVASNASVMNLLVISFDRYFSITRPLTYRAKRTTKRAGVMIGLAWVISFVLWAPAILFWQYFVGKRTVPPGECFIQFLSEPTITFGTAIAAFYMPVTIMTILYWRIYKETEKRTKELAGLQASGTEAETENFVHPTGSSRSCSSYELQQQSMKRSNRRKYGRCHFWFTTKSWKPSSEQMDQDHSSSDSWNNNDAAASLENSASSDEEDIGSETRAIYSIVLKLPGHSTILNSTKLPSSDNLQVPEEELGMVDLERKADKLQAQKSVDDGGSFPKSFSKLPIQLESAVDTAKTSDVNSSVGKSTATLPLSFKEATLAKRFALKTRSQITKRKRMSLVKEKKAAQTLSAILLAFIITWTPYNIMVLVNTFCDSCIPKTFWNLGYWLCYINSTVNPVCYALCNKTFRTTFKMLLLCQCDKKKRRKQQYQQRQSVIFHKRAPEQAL
Sequence of human Histamine 1 Receptor (H1), HRH1 (gene 3269) (P35367 whole entry, looked up): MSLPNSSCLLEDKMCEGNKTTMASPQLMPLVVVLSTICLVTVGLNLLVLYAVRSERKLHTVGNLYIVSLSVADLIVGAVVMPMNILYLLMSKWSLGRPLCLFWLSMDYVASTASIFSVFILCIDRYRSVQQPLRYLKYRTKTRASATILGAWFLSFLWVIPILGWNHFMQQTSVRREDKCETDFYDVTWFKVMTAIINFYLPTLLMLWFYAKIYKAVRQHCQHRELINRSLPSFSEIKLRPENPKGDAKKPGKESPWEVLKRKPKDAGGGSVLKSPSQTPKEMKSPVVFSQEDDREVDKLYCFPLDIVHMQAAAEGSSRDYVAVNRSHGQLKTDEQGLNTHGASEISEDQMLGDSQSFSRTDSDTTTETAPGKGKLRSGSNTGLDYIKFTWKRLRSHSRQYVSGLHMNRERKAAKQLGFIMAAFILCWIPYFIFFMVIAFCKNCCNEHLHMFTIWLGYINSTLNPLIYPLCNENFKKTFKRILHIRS
Sequence of human Adrenergic, Alpha 2c Receptor (Adra2C), ADRA2C (gene 152) (P18825 whole entry, looked up): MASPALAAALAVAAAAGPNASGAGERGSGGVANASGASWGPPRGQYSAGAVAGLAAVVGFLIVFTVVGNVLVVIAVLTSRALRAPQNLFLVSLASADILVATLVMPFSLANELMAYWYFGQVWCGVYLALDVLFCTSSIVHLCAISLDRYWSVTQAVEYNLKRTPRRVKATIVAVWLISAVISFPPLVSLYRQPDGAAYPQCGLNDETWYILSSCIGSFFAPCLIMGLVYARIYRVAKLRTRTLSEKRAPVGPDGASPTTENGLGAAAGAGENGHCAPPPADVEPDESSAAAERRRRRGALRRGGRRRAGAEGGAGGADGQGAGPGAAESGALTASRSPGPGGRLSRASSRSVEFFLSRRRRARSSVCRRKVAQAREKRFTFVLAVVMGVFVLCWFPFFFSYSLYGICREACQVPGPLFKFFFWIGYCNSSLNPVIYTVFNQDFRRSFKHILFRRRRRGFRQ
Sequence of Muscarinic acetylcholine receptor M5 (Homo sapiens) (P08912 whole entry, looked up): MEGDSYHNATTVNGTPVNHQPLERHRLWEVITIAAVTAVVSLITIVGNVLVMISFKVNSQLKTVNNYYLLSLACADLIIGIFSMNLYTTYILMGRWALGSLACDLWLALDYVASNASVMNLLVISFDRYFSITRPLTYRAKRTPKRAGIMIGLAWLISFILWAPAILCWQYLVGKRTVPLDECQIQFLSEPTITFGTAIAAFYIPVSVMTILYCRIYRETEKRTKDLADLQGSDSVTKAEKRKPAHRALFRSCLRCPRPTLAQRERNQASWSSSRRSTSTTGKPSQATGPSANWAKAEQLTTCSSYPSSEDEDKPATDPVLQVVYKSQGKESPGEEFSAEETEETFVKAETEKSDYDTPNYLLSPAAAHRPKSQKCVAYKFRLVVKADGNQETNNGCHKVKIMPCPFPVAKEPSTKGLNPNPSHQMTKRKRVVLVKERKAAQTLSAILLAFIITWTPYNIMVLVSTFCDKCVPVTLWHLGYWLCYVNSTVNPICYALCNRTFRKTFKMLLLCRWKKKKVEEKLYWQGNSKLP

In the case of `O=c1oc2ccccc2c(O)c1C(CC(O)c1ccc(-c2ccc(Br)cc2)cc1)c1ccccc1` (stereo not drawn), the AC50 [1] is reported as 23.9 µM (active).

In the case of `OC(Cc1ccccc1Cl)(Cn1[nH]cnc1=S)C1(Cl)CC1` (stereo not drawn), the outcome [2] is reported as “inactive” and the AC50 [1] is reported as 15.3 µM (active).

With `O=[N+]([O-])c1ccc(Nc2ccccc2)cc1` the AC50 [2] was 8.91 µM (active).

`O=C(O)C1(c2ccc3c(c2)OC[C@H](Cc2ccc(-c4ccccc4)cc2)[C@H]3O)CCCC1` was tested, and the outcome [3] was “inactive”.

With `CCOC(=O)CCN(SN(C)C(=O)Oc1cccc2c1OC(C)(C)C2)C(C)C` the outcome [1] was “inactive”.

For `Oc1ccc(Cc2ccc(O)cc2)cc1`, the outcome [2] was “inactive”.

For `Brc1c(Br)c(Br)c(Oc2c(Br)c(Br)c(Br)c(Br)c2Br)c(Br)c1Br`, the outcome [2] was “inactive”.

`CC(C)(C)c1cc([N+](=O)[O-])cc(C(C)(C)C)c1O` was tested, and the outcome [2] was “inactive”.

`O=C1C=CC(=O)c2ccccc21` was tested, and the AC50 [2] was 4.98 µM (active) and the AC50 [1] was 1.1 µM (active).

For `CC(C=O)Cc1ccc2c(c1)OCO2` (stereo not drawn), the outcome [2] was “inactive”.

In the case of `O=S(=O)(C(Cl)(Cl)Cl)C(Cl)(Cl)Cl`, the AC50 [2] is reported as 13.8 µM (active).

`CCOC(=O)C(SP(=S)(OC)OC)c1ccccc1` (stereo not drawn) was tested, and the outcome [1] was “inactive”.

For `CCCCCCCCCCBr`, the outcome [2] was “inactive”.

For `c1ccc2sc(SNC3CCCCC3)nc2c1`, the AC50 [1] was 0.0784 µM (active).

With `CN(C)C(=S)S` the AC50 [1] was 4 µM (active).

With `CCCCCCCCCCCCc1cccc(S(=O)(=O)O)c1` the AC50 [4] was 6.82 µM (active), the AC50 [5] was 13.6 µM (active) and the AC50 [6] was 22.5 µM (active). For the same compound, the AC50 [7] was 25.4 µM (active), the AC50 [2] was 7.44 µM (active) and the AC50 [8] was 16.3 µM (active). The AC50 [9] was 28.4 µM (active) and the outcome [1] was “inactive”.

With `OCCN(CCO)CCO` the outcome [10] was “inactive”.

`Nc1ccc(N)cc1` was tested, and the AC50 [10] was 9.36 µM (active) and the AC50 [1] was 5.13 µM (active).

In the case of `N#Cc1ccccc1N`, the outcome [2] is reported as “inactive”.

For `CCCCCCCCCCCCN(C)C`, the outcome [2] was “inactive” and the AC50 [10] was 22.6 µM (active).

In the case of `[Cl][Sn]([c]1ccccc1)([c]1ccccc1)[c]1ccccc1`, the AC50 [2] is reported as 0.6 µM (active) and the AC50 [1] is reported as 2.13 µM (active).

With `Cc1ccc(OP(=O)(Oc2ccc(C)cc2C)Oc2ccc(C)cc2C)c(C)c1` the AC50 [2] was 14.3 µM (active) and the AC50 [1] was 8.63 µM (active).

In the case of `N#CCCC(Br)(C#N)CBr` (stereo not drawn), the AC50 [2] is reported as 11 µM (active).

`BrCCCCBr` was tested, and the outcome [10] was “inactive”.

In the case of `CCN(N=O)C(N)=O`, the outcome [1] is reported as “inactive”.
